Experimental data published in PubChem BioAssay.
The source made the active and inactive calls. Unless noted, how the calls were made is not given here.

How the values were obtained:
[1] = A549 cell viability effects, profiling panel, calcein-AM fluorescence, 48 h, basal (AID 1162); conditions: higher = more signal; further: test concentration not given here
[2] = adipocyte viability effects, profiling panel, cell-based, 3T3-L1 adipocytes, calcein-AM fluorescence, 48 h, basal (AID 1163); conditions: 3T3-L1 adipocytes viability, higher = more signal; further: test concentration not given here
[3] = HepG2 cell viability effects, profiling panel, calcein-AM fluorescence, 48 h, basal (AID 1164); conditions: higher = more signal; further: test concentration not given here
[4] = MM1S cell viability effects, profiling panel, calcein-AM fluorescence, 48 h, basal (AID 1165); conditions: higher = more signal;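 further: viability of MM1S multiple myeloma cells under basal unstimulated conditions; test concentration not given here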
[5] = basal RPMI8226 viability, no added stimulus, profiling panel, cell-based, calcein-AM fluorescence, 48 h, PK04 Diversity Set (AID 1166); conditions: RPMI8226 myeloma viability, higher = more signal;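 further: cells grown under basal conditions without added stimulus; test concentration not given here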
[6] = basal HepG2 mitochondrial membrane potential changes, profiling panel, cell-based, JC-1 fluorescence, 24 h, 100 nL compound (AID 1167); conditions: higher = more signal; further: test concentration not given here
[7] = basal 3T3-L1 adipocyte mitochondrial potential changes, profiling panel, cell-based, JC-1 fluorescence, 3T3-L1 adipocytes, 24 h, 100 nL compound (AID 1168); conditions: JC-1 mitochondrial fluorescence, higher = more signal, called active from +8 up or from −8 down; further: test concentration not given here
[8] = basal RPMI8226 mitochondrial membrane potential changes, profiling panel, cell-based, JC-1 fluorescence, 24 h, 100 nL compound (AID 1169); conditions: RPMI8226 myeloma, JC-1 mitochondrial potential fluorescence, higher = more signal; further: test concentration not given here
[9] = basal MM1S mitochondrial membrane potential changes, profiling panel, cell-based, JC-1 fluorescence, 24 h, 100 nL compound (AID 1170); conditions: higher = more signal; further: test concentration not given here
[10] = A549 lung cancer cell viability effects, profiling panel, resazurin fluorescence, 24 h, PK04 Diversity Set (AID 1171); conditions: higher = more signal, called active from +8 up or from −8 down; further: test concentration not given here
[11] = HepG2 liver cancer cell viability effects, profiling panel, resazurin fluorescence, 24 h, PK04 Diversity Set (AID 1172); conditions: higher = more signal; further: test concentration not given here
[12] = basal S. cerevisiae growth modulation, no modifier, primary screen, OD600, strain BY4716, 24 h, basal condition (AID 1173); conditions: OD600, 24 h, higher = more signal, called active from +8 up or from −8 down
[13] = MM1S myeloma cell viability, profiling panel, resazurin fluorescence, basal, 24 h, PK04 Diversity Set (AID 1174); conditions: higher = more signal, called active from +8 up or from −8 down;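 further: MM1S multiple myeloma cell line; test concentration not given here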
[14] = target: Dihydroorotate dehydrogenase (quinone), mitochondrial (Plasmodium falciparum (isolate 3D7)) (UniProt Q08210); test: PfDHODH enzyme inhibitors, primary screen, biochemical, C-terminal His tag, absorbance 600 nm (AID 1175); conditions: DCIP absorbance 600 nm, higher = more signal, called active from +8 up or from −8 down;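 further: recombinant parasite enzyme with a five histidine tag at its C terminus; test concentration not given here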
[15] = P. aeruginosa biofilm formation inhibitors, primary screen, strain PAO1, LB-PBS medium, absorbance 600 nm (AID 1176); further: test concentration not given here; conditions: P. aeruginosa PAO1 growth/biofilm, A600, 12 h; higher = more signal
[16] = S. cerevisiae RM11-1a growth modifiers, primary screen, strain RM11-1a, OD600, basal, 24 h (AID 1177); conditions: OD600, 24 h, higher = more signal, called active from +8 up or from −8 down;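 further: cultures grown under basal conditions with no added stressor; test concentration not given here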
[17] = E. coli acrAB mutant growth effects, primary screen, E. coli filamentation inducers, strain DRC39, OD650, 24 h (AID 1178); conditions: higher = more signal, called active from +8 up or from −8 down;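 further: growth measured as culture turbidity by optical density at 650 nm; test concentration not given here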
[18] = E. coli acrAB mutant growth effects, primary screen, E. coli filamentation inducers, strain DRC39, OD650, 48 h (AID 1179);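 further: screen aims at cell division blockers that make cells filament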; conditions: E. coli DRC39 delta-acrAB growth, higher = more signal, called active from +8 up or from −8 down
[19] = RPMI8226 myeloma cell viability, profiling panel, resazurin fluorescence, basal, 24 h, PK04 Diversity Set (AID 1180); conditions: higher = more signal;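 further: RPMI8826 multiple myeloma cell line at 5000 cells per well; test concentration not given here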
[20] = target: E3 ubiquitin-protein ligase XIAP (Homo sapiens) (UniProt P98170); test: XIAP binders, primary screen, biophysical, small-molecule microarray, fluorescence 635 nm (AID 1181); conditions: small-molecule microarray binding, higher = more signal;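 further: score merges 667 nm emission and signal to noise over triplicate slides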
E3 ubiquitin-protein ligase XIAP (Homo sapiens), sequence (P98170 whole entry, looked up): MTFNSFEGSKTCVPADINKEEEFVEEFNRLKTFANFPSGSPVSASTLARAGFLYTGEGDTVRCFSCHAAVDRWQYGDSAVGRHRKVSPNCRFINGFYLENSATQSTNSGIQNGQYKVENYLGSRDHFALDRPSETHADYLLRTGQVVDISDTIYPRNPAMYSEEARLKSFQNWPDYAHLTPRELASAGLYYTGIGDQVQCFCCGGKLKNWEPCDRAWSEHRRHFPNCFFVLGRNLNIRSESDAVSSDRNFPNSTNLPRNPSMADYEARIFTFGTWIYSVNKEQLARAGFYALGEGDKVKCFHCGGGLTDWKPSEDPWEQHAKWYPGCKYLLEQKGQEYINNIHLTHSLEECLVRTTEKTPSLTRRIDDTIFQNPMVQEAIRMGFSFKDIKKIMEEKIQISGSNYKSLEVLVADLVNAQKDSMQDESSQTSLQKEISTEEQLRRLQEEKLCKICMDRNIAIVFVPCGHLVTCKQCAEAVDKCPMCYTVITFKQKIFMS

Dihydroorotate dehydrogenase (quinone), mitochondrial (Plasmodium falciparum (isolate 3D7)), sequence (Q08210 whole entry, looked up): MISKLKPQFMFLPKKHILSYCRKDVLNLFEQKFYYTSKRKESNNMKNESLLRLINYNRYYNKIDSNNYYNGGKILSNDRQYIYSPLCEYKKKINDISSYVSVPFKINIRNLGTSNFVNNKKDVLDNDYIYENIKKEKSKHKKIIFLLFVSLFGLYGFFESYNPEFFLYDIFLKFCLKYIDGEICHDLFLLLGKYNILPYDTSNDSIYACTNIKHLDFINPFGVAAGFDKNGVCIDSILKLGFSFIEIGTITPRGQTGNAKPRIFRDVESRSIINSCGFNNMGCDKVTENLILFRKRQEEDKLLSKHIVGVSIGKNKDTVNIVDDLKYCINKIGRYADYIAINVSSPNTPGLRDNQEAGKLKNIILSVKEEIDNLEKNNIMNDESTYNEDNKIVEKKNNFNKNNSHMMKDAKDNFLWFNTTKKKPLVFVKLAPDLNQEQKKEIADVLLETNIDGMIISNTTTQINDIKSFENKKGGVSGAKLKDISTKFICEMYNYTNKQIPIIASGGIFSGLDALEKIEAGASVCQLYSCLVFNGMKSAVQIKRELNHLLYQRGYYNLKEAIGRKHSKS

Structure (SMILES)	z-score [1]	z-score [2]	z-score [3]	z-score [4]	z-score [5]	z-score [6]	z-score [7]	z-score [8]	z-score [9]	z-score [10]	z-score [11]	z-score [12]	z-score [13]	composite z-score [14]	z-score [15]	z-score [16]	z-score [17]	z-score [18]	z-score [19]	composite z-score [20]
Oc1ccc2cc[n+](Cc3cccc(OC(F)(F)F)c3)cc2c1	0.609	0.128	0.577	0.683	-0.592	0.303	0.339 (inactive)	0.593	-0.862	-1.81 (inactive)	-0.975	0.236 (inactive)	-0.304 (inactive)	-1.09 (inactive)	0.0061 (inactive)	0.585 (inactive)	0.4 (inactive)	0.743 (inactive)	-1.07	0.202
COc1ccc([Si](C)(C)[C@H]2[C@H](CC(=O)N3CCC[C@H]3CO)O[C@@]3(C(=O)N(Cc4cccc(N5CCC5=O)c4)c4ccccc43)[C@@H]2C)cc1	-0.246	1.57	-0.108	-2.2	-4.11	3.25	-0.457 (inactive)	-1.14	0.619	-1.2 (inactive)	-1.26	0.124 (inactive)	-0.616 (inactive)	-7.33 (inactive)	0.507 (inactive)	1.23 (inactive)	0.791 (inactive)	0.473 (inactive)	-0.826	-0.152
CC(C)N1C(=O)c2ccccc2[C@](C)(C(=O)NCCCN(C)C)[C@@H]1c1ccc(CO)cc1	0.415	0.302	0.446	-0.0937	-0.384	0.861	-0.253 (inactive)	-0.13	0.413	0.565 (inactive)	0.257	-0.919 (inactive)	0.627 (inactive)	0.0044 (inactive)	-0.522 (inactive)	-0.283 (inactive)	0.0957 (inactive)	-0.429 (inactive)	0.842	0.0871
O=C1OCCC/C=C\[C@H]2OC34C=CCN(CCN5CCOCC5)C(=O)[C@H]3N(CCO)C(=O)[C@@H]4C12 (stereo not given in full)	-1.18	1.72	-0.615	1.31	-0.832	-0.41	-1.21 (inactive)	-0.802	0.533	-1.99 (inactive)	-0.881	0.0436 (inactive)	-0.562 (inactive)	0.71 (inactive)	-0.317 (inactive)	1.05 (inactive)	-1.12 (inactive)	-1.09 (inactive)	-0.654	0.685
CN(C)CCCC[C@@H]1NC(=O)[C@H]2C[C@@H](C(=O)NCCCCCNC(=O)CS)[C@@H](c3ccc(O)cc3)N2C1=O	-0.294	-0.478	-0.0888	0.201	-0.285	1.68	-0.143 (inactive)	-0.319	0.543	-0.358 (inactive)	-0.0707	-0.691 (inactive)	0.518 (inactive)	0.419 (inactive)	-0.13 (inactive)	-0.158 (inactive)	-0.297 (inactive)	0.326 (inactive)	0.108	-0.0344
CC(=O)NCCCC[C@@H]1NC(=O)[C@@H]2C[C@H](C(=O)NCCCCCC[N+](C)(C)C)[C@H](c3cccc(OCCO)c3)N2C1=O	-0.339	-0.547	-0.231	-0.241	0.397	-1.51	-0.0349 (inactive)	0.226	-0.12	0.481 (inactive)	-0.29	1.05 (inactive)	-0.147 (inactive)	-0.908 (inactive)	0.118 (inactive)	1.44 (inactive)	-0.119 (inactive)	-0.42 (inactive)	-0.536	-0.36
CN1C(=O)C2C=CC(C(O)C(c3ccccc3)c3ccccc3)N(Nc3ccccc3)C2C1=O (stereo not given)	0.322	-0.648	-0.0678	-1.34	-1.07	-1.66	-0.981 (inactive)	0.212	-0.179	0.46 (inactive)	-0.562	-2.21 (inactive)	-0.978 (inactive)	0.0016 (inactive)	1.16 (inactive)	-0.238 (inactive)	-1.31 (inactive)	-1.38 (inactive)	-1.2	0.21
COc1ccc(C(=O)Nc2cccc(CN3C(=O)[C@@]4(O[C@@H](CC(=O)N5Cc6ccccc6C[C@H]5CO)[C@H]([Si](C)(C)c5ccc(OC)cc5)[C@H]4C)c4ccccc43)c2)cc1	0.0601	0.778	-0.446	-2.57	-3.06	0.851	0.862 (inactive)	-0.976	-1.88	-0.967 (inactive)	-0.79	0.147 (inactive)	-3.05 (inactive)	-4.98 (inactive)	1.42 (inactive)	1.91 (inactive)	0.978 (inactive)	0.621 (inactive)	-1.99	-0.0525
O=C1NC(=O)C2C1C=CC(C(O)c1cccs1)N2Nc1ccccn1 (stereo not given)	1.74	-0.508	0.714	0.119	1.13	0.674	0.112 (inactive)	0.268	0.0729	-1.06 (inactive)	-0.687	0.0408 (inactive)	-1.71 (inactive)	0.566 (inactive)	0.916 (inactive)	0.623 (inactive)	-0.0795 (inactive)	0.0691 (inactive)	0.398	0.174
CCN(CC)c1ccc(N2CC=CC34O[C@@H]5C=CCOC(=O)[C@@H]5[C@H]3C(=O)N(CCCCCO)[C@@H]4C2=O)cc1 (stereo not given in full)	-0.46	1.1	-0.0753	-0.0913	0.199	0.497	0.876 (inactive)	0.0564	1.65	-0.0833 (inactive)	0.34	0.0663 (inactive)	1.08 (inactive)	0.618 (inactive)	-0.193 (inactive)	-0.272 (inactive)	0.831 (inactive)	0.349 (inactive)	0.225	0.532
COC(=O)[C@@]1(Cc2ccc(F)cc2)[C@H]2c3cc(C(=O)N(C)C)n(CCc4c[nH]c5ccc(OC)cc45)c3C[C@H]2CN1C(=O)c1ccccc1	-0.906	0.813	-0.885	-0.64	-1.79	0.922	-0.939 (inactive)	-0.262	-1.82	-0.752 (inactive)	-0.643	0.971 (inactive)	-2 (inactive)	-2.26 (inactive)	4.65 (inactive)	0.679 (inactive)	-0.562 (inactive)	-0.681 (inactive)	-1.59	0.326
CCOC(=O)C[C@H]1[C@H](OC(=O)c2ccccc2-c2ccccc2)[C@@H](NC(=O)c2ccc(-c3ccccc3)cc2)c2cc(OCCCO)ccc2N1C(=O)c1ccccc1	0.168	0.405	0.188	0.0425	-0.602	1.5	0.247 (inactive)	-0.312	-0.0178	0.0248 (inactive)	-0.607	0.579 (inactive)	0.633 (inactive)	1.03 (inactive)	-0.341 (inactive)	1.61 (inactive)	1.39 (inactive)	0.53 (inactive)	0.608	-0.121
Cc1ccc(S[C@]2(C(=O)NCC(C)C)CC(=O)N(Cc3ccccc3)[C@@H]2c2ccc(CO)cc2)cc1	0.204	0.38	-0.056	-1.32	-0.152	-0.135	-0.239 (inactive)	0.205	0.435	1.23 (inactive)	0.408	-0.841 (inactive)	0.559 (inactive)	-0.586 (inactive)	0.525 (inactive)	-0.341 (inactive)	0.298 (inactive)	-0.667 (inactive)	0.505	0.104
CN1C(=O)C2C=CC(C(O)C=Cc3ccc([N+](=O)[O-])cc3)N(N3CCCCC3)C2C1=O (stereo not given)	-1.1	-1.15	-0.382	-0.351	0.107	-1.77	-1.31 (inactive)	-0.834	-0.4	-0.244 (inactive)	-0.559	-1.42 (inactive)	-1.42 (inactive)	-0.358 (inactive)	1.01 (inactive)	-0.555 (inactive)	-0.685 (inactive)	-0.397 (inactive)	-1.88	0.142
CC(C)C(O)C1C=CC2C(=O)N(C)C(=O)C2N1N1CCCCC1 (stereo not given)	0.553	-0.0255	-0.306	-0.602	-1.34	-0.778	-0.307 (inactive)	0.643	-0.189	-0.153 (inactive)	-0.401	0.717 (inactive)	-0.82 (inactive)	-0.0607 (inactive)	0.916 (inactive)	0.0471 (inactive)	-0.754 (inactive)	-0.837 (inactive)	-0.323	-0.0448
C=CCOC(=O)[C@H]1[C@@H]2C(=O)O[C@@H](c3ccccc3)[C@@H](c3ccccc3)N2[C@@H](c2ccc(OCCOC(=O)[C@H]3C[C@H]4C(=O)N[C@@H](CCCC[N+](C)(C)C)C(=O)N4[C@H]3c3ccc(O)cc3)cc2)[C@]12C(=O)Nc1ccccc12	1.6	0.6	0.549	0.419	0.337	-1.12	1.31 (inactive)	-0.456	-0.0465	0.896 (inactive)	0.767	-2.24 (inactive)	1.31 (inactive)	-2.24 (inactive)	-0.723 (inactive)	0.0539 (inactive)	0.402 (inactive)	0.0612 (inactive)	1.21	0.0325
